# Assay results from PubChem BioAssay (NCI).
# “And” between values parts separate entries of the source, which are not always exact repeats. Equal values may be shown once. This is part of a sample that, as a whole, favours compounds with a hit. Of some 83,000 tested, about 20% had one in any assay.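 96-well plates, one dose, 48 hours. Percent growth reported; active if below 10.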 Values without a mark were called inactive. The source made the active and inactive calls.
# Tests used:
# Assay in all cases: NCI-60 one-dose screen, 48 h (100 = growth as untreated, 0 = no growth, -100 = all killed)
# Conditions in all cases: 10 µM unless noted
# NCI-H23 lung = system: NCI-H23 lung
# NCI-H226 lung = system: NCI-H226 lung
# NCI-H322M lung = system: NCI-H322M lung
# HOP-62 NSCLC = system: HOP-62 NSCLC
# NCI-H460 lung = system: NCI-H460 lung
# HOP-92 NSCLC = system: HOP-92 NSCLC
# NCI-H522 lung = system: NCI-H522 lung
# A549/ATCC NSCLC = system: A549/ATCC NSCLC
# 786-0 renal = system: 786-0 renal
# COLO 205 colon = system: COLO 205 colon
# DU-145 prostate = system: DU-145 prostate
# K-562 leukemia = system: K-562 leukemia
# MALME-3M melanoma = system: MALME-3M melanoma
# MDA-MB-231 breast = system: MDA-MB-231 breast
# RXF 393 renal = system: RXF 393 renal
# SF-268 CNS = system: SF-268 CNS
# SF-295 CNS = system: SF-295 CNS
# SF-539 CNS = system: SF-539 CNS
# UACC-257 melanoma = system: UACC-257 melanoma
# M14 melanoma = system: M14 melanoma
Structure (SMILES),growth (NCI-H23 lung),growth (NCI-H226 lung),growth (NCI-H322M lung),growth (HOP-62 NSCLC),growth (NCI-H460 lung),growth (HOP-92 NSCLC),growth (NCI-H522 lung),growth (A549/ATCC NSCLC),growth (786-0 renal),growth (COLO 205 colon),growth (DU-145 prostate),growth (K-562 leukemia),growth (MALME-3M melanoma),growth (MDA-MB-231 breast),growth (RXF 393 renal),growth (SF-268 CNS),growth (SF-295 CNS),growth (SF-539 CNS),growth (UACC-257 melanoma),growth (M14 melanoma)
CC[C@H](C)[C@H](NC(=O)[C@H]1CCCCN1C)C(=O)N(C)[C@H](C[C@@H](OC(C)=O)c1cccc(C(=O)N[C@@H](Cc2ccccc2)C[C@H](C)C(=O)OC)n1)C(C)C,22.4%,23.3%,40.3%,3.61% (active),7.06% (active),-0.87% (active),-11.6% (active),10.5%,14.5%,-71.6% (active),2.8% (active),5.5% (active),66.7%,2.42% (active),13.1%,13.9%,2.21% (active),-14% (active),47.6%,-8.11% (active)
CC1=C([Te]c2ccccc2)C(=O)c2ccccc2C1=O,-33.9% (active),-52.1% (active),-22.8% (active),-49.5% (active),-57.7% (active),-53.8% (active),-15.3% (active),-66.1% (active),-46.2% (active),-83.6% (active),-53.4% (active),14.7%,-49.5% (active),-24.6% (active),-35.5% (active),-18.1% (active),-34.5% (active),-71.4% (active),-26.2% (active),-22.1% (active)
CC[C@H](C)[C@H](NC(=O)c1ncccn1)C(=O)N(C)[C@H](C[C@@H](OC(C)=O)c1nc(C(=O)N[C@@H](Cc2ccccc2)C[C@H](C)C(=O)OC)cs1)C(C)C,40.9%,51.2%,42%,22.8%,10.8%,33.5%,0.376% (active),32.9%,38.5%,4.56% (active),9.45% (active),7.26% (active),60.7%,4.19% (active),-8.95% (active),30.6%,14.4%,-51.1% (active),50.2%,5.61% (active)
Cc1c(C)c(N)c(C)c(C)c1N,79.2%,98.5%,87.6%,90.6%,39.8%,97.5%,40.8%,79.6%,107%,91.9%,6.41% (active),97.8%,93.2%,83.2%,84.1%,91.5%,85.4%,108%,92.9%,98.7%
Cc1ccc(N2CCN(CCC#N)CC2)cc1,100%,92.1%,75.2%,93.6%,97.7%,98.4%,84.6%,88.5%,100%,93.7%,101%,110%,70.1%,107%,88%,105%,105%,79.1%,84.5%,98.6%
C/C(=N/OC(=O)N(C)C)c1ccc(Cl)c(Cl)c1,98.2%,102%,96.1%,107%,107%,102%,102%,82.7%,103%,111%,121%,120%,115%,105%,108%,105%,112%,114%,97.4%,113%
O=c1[nH]c(=O)n(Cl)c(=O)n1Cl,99.2%,98.4% and 104%,108% and 119%,109% and 98.3%,116% and 109%,101% and 91.2%,101% and 100%,105% and 112%,115% and 99.5%,117% and 123%,142%,109%,106% and 110%,99.1% and 113%,114% and 120%,108% and 136%,101% and 114%,106% and 92.5%,99.5% and 117%,103% and 98.4%
COc1ccc2c(c1)c(-c1nc(-c3c[nH]c4ncccc34)cs1)cn2CCCCN1CCOCC1,69.9%,70.3%,57.2%,37.1%,4.29% (active),43%,39.9%,49.7%,-43.7% (active),-100% (active),48.9%,-65.2% (active),-66.7% (active),23.4%,31.9%,52.4%,13.1%,49.3%,79.5%,-53.5% (active)
Cc1ccc(NC2=N[C@]34CC(=O)CC[C@]3(C)[C@H]3CC[C@]5(C)C(=O)CC[C@H]5[C@@H]3C[C@@H]4S2)c(C)c1,54.2%,72.8%,79.5%,45.7%,45.8%,65.9%,24.6%,61.1%,5.54% (active),62.4%,25.9%,5.33% (active),27.3%,26.6%,28.8%,46.9%,63.8%,8.46% (active),65.6%,37.9%
CC1(C)S[C@H]2CC[C@H]3OC(=O)[C@@H]1N23,94.7%,98.1%,98.7%,104%,110%,77.9%,88.9%,96.6%,106%,137%,116%,111%,101%,121%,103%,113%,88%,104%,116%,106%
CCOP(=O)(NC)OCC,95.6%,94.3%,122%,90.8%,104%,74.5%,112%,114%,92.1%,117%,112%,120%,121%,104%,118%,98.7%,129%,101%,121%,94.8%
CC(C)c1cccc(C(C)C)c1O,97% and 103%,107% and 103%,99.6% and 93%,111% and 110%,117% and 101%,100%,98%,93.1% and 75.5%,108%,116% and 111%,109% and 116%,92.8% and 104%,95.7% and 91.8%,114% and 107%,109%,110% and 97.7%,101% and 103%,115% and 97.4%,100%,109% and 111%
CCN1C(=O)NC(=O)C(C)(N2C(=O)c3c(F)c(F)c(F)c(F)c3C2=O)C1=O (stereo not given),32.3%,105%,96.7%,101%,22.8%,-42.6% (active),-76.6% (active),43.1%,37.4%,-51.4% (active),31.9%,-71.2% (active),-39.6% (active),9.99% (active),-63.8% (active),5.09% (active),84.1%,18.6%,38.5%,24.4%
O=[N+]([O-])c1cc(Cl)c(Cl)c([N+](=O)[O-])c1Cl,85.6%,81.4%,123%,119%,99.7%,74.9%,-86.7% (active),92.5%,114%,-23.8% (active),85.4%,7.08% (active),-26% (active),91.8%,55.5%,84.2%,134%,103%,16.1%,3.65% (active)
C[Se]/C=C1/C(=O)N(c2c(Cl)cccc2Cl)c2ccccc21,39%,10.9%,37.5%,22%,14.6%,15.7%,21.1%,7.85% (active),51.1%,38.9%,43.9%,20.3%,37.4%,31.1%,19.4%,8.58% (active),38%,0.963% (active),-4.62% (active),20.4%
